Data as given in ChEMBL document CHEMBL3988442, “University of Dundee, Small-Polar-MMV Screening Library” (2021).
The whole screen tested about 85,000 compounds, of which about 440 (0.52%) showed an effect of 50% or more. Many of the other results were omitted from the sample, so strong results are more common in it than they were.

Experiment: In vitro enzyme assay to detect hydrolysis of chlorophenol red-beta-D-[…] directly proportional to the number of Toxoplasma stably expressing beta-galactosidase
Format: functional, organism-based, Toxoplasma gondii
Set-up: scale not given: in the data most compounds retested in dose-response had high values

Row | Structure (SMILES) | Percent Effect (50 µM) [%] | Percent Effect (10 µM) [%]
1 | CCn1nc(C)cc1C(=O)N1CCNC(=O)C1(C)C | 1.148 | –
2 | O=C(NCC1CCCO1)c1nc2c(s1)CCCN2Cc1ccccc1 (centres undefined) | – | -17.89
3 | CC(C)CCC(=O)N1CCN(c2ncnc3nc(N)ccc23)CC1 | – | 1.58
4 | Cc1nnc(CNC(=O)Nc2ccc(F)cc2)o1 | -6.078 | –
5 | N[C@@H]1CCCc2c(F)cc(F)cc21 | 13.09 | –
6 | CNc1ncc2c(n1)CN(c1cccc(OC)c1)C2=O | – | 69.02
7 | Cn1nc2c(cc1=O)CN(c1ncnc3sccc13)CC2 | – | 80.8
8 | CN(C)CCCN(CCC#N)C(=O)c1ccccn1 | 5.806 | –
9 | CC(C)n1nc2c(cc1=O)CN(c1ncnc3ccccc13)CC2 | – | -24.89
10 | CCc1ccc(CN(CCO)Cc2nccn2C)nc1 | 67.1 | –
11 | N#Cc1ccc(CN)c(F)c1 | 29.17 | –
12 | CC(C)Cc1cc(C(=O)N(C)Cc2cnccn2)on1 | 13.67 | –
13 | CC(Cc1ccco1)NS(=O)(=O)N1CCCCCC1 (centres undefined) | – | -1.07
14 | CC(C)C(=O)Nc1cc(C(C)(C)C)nn1-c1ccccn1 | – | -3.105
15 | Cc1nn(-c2ccc(F)cc2)cc1CN | -3.262 | –
16 | COCC(=O)N1CCCCCC1C1CCNCC1 (centres undefined) | -2.687 | –
17 | CCC(CC)NC(=O)CSc1nnc(N)n1C | -0.697 | –

Row | Structure (SMILES) | Percent Effect (50 µM) [%] | Percent Effect (10 µM) [%]
18 | O=C(NCCN1CCOCC1)c1ccc(-n2ccc3ccccc32)s1 | – | -1.22
19 | OC(c1ccccc1)C1CCNCC1 (centres undefined) | -7.409 | –
20 | COc1ccccc1CNC(=O)C1=NN(c2ccc(C)cc2)C(=O)CN1 | – | 57.58
21 | COC(=O)c1ccc(NCC(=O)N2CCCCC2)cc1 | -5.615 | –
22 | CCOc1ccccc1C(=O)N1CCC(N)CC1 | 9.165 | –
23 | CSc1ccc(CNC(=O)C(C)O)cc1 (centres undefined) | -1.798 | –
24 | CCn1c(SCC(N)=O)nnc1C(C)NC(=O)c1ccc(Cl)cc1 (centres undefined) | – | 74.14
25 | Cn1cc(-c2cnc(N3CCCC3)nc2)cc1C(=O)O | – | -6.676
26 | COCCCNc1cc(C)nn2cnnc12 | – | 36.97
27 | O=C(NCC1(O)CCNC1)c1ccc(F)c(O)c1 (centres undefined) | -8.112 | –
28 | COc1ccc(C)cc1-c1[nH]c2ccccc2c1C(=O)O | – | 55.01
29 | Cn1cc(NC(=O)CCc2ccccn2)cn1 | -11.54 | –
30 | C(Cc1noc(C2CNC2)n1)OCC1CC1 | 84.88 | –
31 | CCCN1CCC(Cc2noc(C3CCNC3)n2)CC1 (centres undefined) | 2.055 | –
32 | Nc1nccc(N2CCC(c3cc(Cc4ccccc4)n[nH]3)CC2)n1 | – | 46.75
33 | O=C(NCCSCc1cccc(Cl)c1)C1CNCCO1 (centres undefined) | 4.575 | –
34 | CCCNC(=O)C1=NN(C)C(=O)CC1 | -13.89 | –
